# From PubChem BioAssay AID651616 (The Scripps Research Institute Molecular Screening Center, 2012)
# Screen size: about 5,600 compounds; about 4,400 (79%) were called active. The set was probably picked from earlier hits. The list is a sample of the results. Unmarked numbers belong to inactive results. No stated cut-off is given here; in the data, active means inhibition above about 27%; inactive means the rest.
# Target: Fructose-bisphosphate aldolase (Mycobacterium tuberculosis (strain ATCC 25618 / H37Rv)) (UniProt P9WQA3)
# Sequence (P9WQA3 whole entry, looked up): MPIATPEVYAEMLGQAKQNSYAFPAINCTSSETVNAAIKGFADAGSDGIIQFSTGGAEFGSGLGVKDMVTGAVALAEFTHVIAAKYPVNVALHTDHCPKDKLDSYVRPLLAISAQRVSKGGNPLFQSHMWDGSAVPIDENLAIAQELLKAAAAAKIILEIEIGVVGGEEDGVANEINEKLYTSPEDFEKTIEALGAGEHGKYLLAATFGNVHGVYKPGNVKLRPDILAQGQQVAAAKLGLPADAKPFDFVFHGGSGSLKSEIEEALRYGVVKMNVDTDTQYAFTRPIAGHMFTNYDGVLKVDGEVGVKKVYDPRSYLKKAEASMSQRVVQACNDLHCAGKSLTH
# Experiment: M. tuberculosis aldolase blockers, biochemical, fluorescence, strain H37Rv, confirmation (AID 651616);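 further: 0% = vehicle wells and 100% = reference inhibitor wells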
# Details: purified M. tuberculosis FBA, fluorescence read-out, at 1 µM, active compounds read high
row,SMILES,inhibition
1,COc1ccccc1NC(=O)COc1ccc(C(=O)OCC(=O)N(C(C)C)C(C)C)cc1OC,0.36%
2,CN(C(=O)c1cc2c(=O)n3ccccc3nc2s1)C1CCCCC1,50.9% (active)
3,CN1CCN(CCCNC(=O)c2ccc(/C=C3\Oc4ccccc4N(Cc4ccc(Cl)cc4)C3=O)cc2)CC1,-4.52%
4,O=C(O)/C=C/c1cn(-c2ccccc2)nc1-c1cccs1,92.4% (active)
5,c1cc(-c2ccc3[nH]ccc3c2)n2ccnc2c1,79.6% (active)
6,CCCCNc1c(-c2cccc(Sc3ccc(OC)cc3)c2)nc2ccccn12,35.1% (active)
7,CS(=O)(=O)Nc1ccc(C2=NN(S(C)(=O)=O)C(c3cccs3)C2)cc1 (configuration not stated),2.17%
8,CCN1CCN(C(=O)c2cc3cc4ccc(OC)cc4nc3s2)CC1,96.2% (active)
9,O=C(Nc1cccc2ccccc12)N1CCN(Cc2ccc3c(c2)OCO3)CC1,72.6% (active)
10,O=C(NCCN1CCN(Cc2ccccc2)CC1)c1cc2c(=O)[nH]c3ccccc3c2s1,133% (active)
11,Brc1cnc2ccccc2c1N1CCCCC1,83.3% (active)
12,COCc1cc(=O)[nH]c2cc(NC(=O)C(F)(F)F)c(C)cc12,73% (active)
13,COc1ccc(-c2ccc(C(=O)NCCN3CCOCC3)c3occc23)c(C)c1,72% (active)
14,COc1ccc(CNC(=O)c2c[nH]c3c(OC)cc(OC)cc3c2=O)cc1,-2.04%
15,N#Cc1c(N)n(CCOC(=O)c2ccc(Cl)cc2)c2nc3ccccc3nc12,40.4% (active)
16,CC(C)C1Nc2c(C(=O)O)cccc2C(Nc2ccccc2C(=O)O)C1(C)C (configuration not stated),95.8% (active)
17,Cc1cc(S(=O)(=O)c2cc3ccc(O)c(C)c3oc2=O)ccc1F,44.7% (active)
18,CCCC1OC23CCCCC2C(C#N)(C#N)C1(C#N)C(=N)O3 (configuration not stated),-0.85%
19,CN1C(=O)c2ccc(NC(=O)C3CCCCC3)cc2C1=O,2.86%
20,NC(=O)C1CCN(C(=O)COc2ccc3c4c(c(=O)oc3c2)CCC4)CC1,-0.32%
21,CCOC(=O)NN1C(=O)c2ccccc2NC1c1cccc(O)c1 (configuration not stated),136% (active)

row,SMILES,inhibition
1,COc1ccc2c3c(c(=O)oc2c1OCC(=O)C(C)(C)C)CCCC3,60.2% (active)
2,COc1ccccc1C(=O)Nc1ccc(OCC(=O)N2CCCCC2)cc1,183% (active)
3,COc1ccc2sc(-c3ccc(N(C)C)cc3)c(-c3ccc4cc[nH]c4c3)c2c1,59.8% (active)
4,O=C(CCC(=O)N/N=C/c1ccc(Br)o1)N/N=C/c1ccc(Br)o1,110% (active)
5,COc1ccccc1N1N=C(c2cccs2)CC1c1ccccc1 (configuration not stated),46.8% (active)
6,COC(=O)c1c(-c2ccsc2)oc2ccc(-c3cc(OC)c(OC)c(OC)c3)cc12,2.75%
7,Oc1ccccc1C1=NN(c2ccccc2)C(c2ccccc2)C1 (configuration not stated),107% (active)
8,CCc1cc(=O)oc2cc(C)cc(OCC(=O)N3CCC[C@@H]3C(=O)O)c12,83.3% (active)
9,COCCN(CCOC)c1nc(N)c2c(N)nc3c(c2c1C#N)CC(=O)N3Cc1ccc(Cl)cc1,89.8% (active)
10,CC(C)c1nc(N2CCOCC2)c(C#N)c2c1COC(C)(C)C2,37.2% (active)
11,COc1ccc2c(c1OC)C(=O)N(c1ncn[nH]1)C2,85.2% (active)
12,O=C1CC2(CCCCC2)Oc2ccc(OCC(=O)N3CCOCC3)cc21,4.05%
13,COC(=O)c1noc(C)c1-c1ccnn1C(=O)c1ccc(Cl)cc1,57.6% (active)
14,CCC(=O)Nc1ccc2nn(-c3ccc(F)cc3)nc2c1,88% (active)
15,C=CCn1c(CCNC(=O)c2ccccc2F)nnc1SCC(=O)Nc1ccc(OC)cc1,"586% [above what the read-out allows, likely interference] (active)"
16,O=C(c1cc(-c2ccc(Cl)s2)nc2ccccc12)N1CCOCC1,111% (active)
17,COCc1cc(=O)oc2cc(NS(=O)(=O)c3ccc(C)cc3)ccc12,62.7% (active)
18,C=CCc1c(C)nc2cc(-c3ccccc3)[nH]n2c1=O,56.1% (active)
19,CCN1CCc2c(C#N)c(NCc3ccccc3)nc(NCCO)c2C1,175% (active)
20,COc1ccc(C2CC(c3cccs3)=NN2c2ccccc2)cc1 (configuration not stated),38.9% (active)
21,COc1ccc(-c2cn3ccc(C)cc3n2)cc1,4.46%

row,SMILES,inhibition
1,COc1ccc(-c2cc(C(=O)N(C)Cc3ccccc3)c3ccccc3n2)cc1,-2.17%
2,Cc1cccc(NC(=O)c2sc3nc(N4CCOCC4)c4c(c3c2N)CCCC4)c1,108% (active)
3,O=C1OCCN1C(=O)[C@H]1[C@H](c2ccc(F)cc2)C(c2ccccc2)=NN1c1ccc(Br)cc1,65.6% (active)
4,CCOC(=O)N1CCN(C(=O)c2cc3c(ccc4ccccc43)oc2=O)CC1,4.05%
5,N#Cc1c(N2CCCCC2)nc(N)c2c(N)nc(SCC(=O)O)cc12,11.2%
6,COc1cc(/C=C/c2ccc(/C=C/c3cc(OC)c(OC)c(OC)c3)cc2)cc(OC)c1OC,27.4% (active)
7,CCOC(=O)CSc1nc2c(c(=O)n(Cc3ccccc3Cl)c(=O)n2C)n1C,48.6% (active)
8,CCN(C(=O)COC(=O)c1ccc(COc2ccc3c(C)cc(=O)oc3c2)cc1)C1CCS(=O)(=O)C1 (configuration not stated),4.73%
9,Cc1coc2c1c(C)cc1oc(=O)c(CC(=O)NCC(=O)N[C@H](C(=O)O)C(C)C)c(C)c12,52.1% (active)
10,CCOC(=O)Cc1c(C)nc2c(C#N)c(C)nn2c1C,63.7% (active)
11,Cc1cc(=O)oc2c1ccc1ccccc12,88.8% (active)
12,COCCNc1cc(-c2ccccc2)nc2cc(-c3cccc(F)c3)nn12,133% (active)
13,COC(=O)c1c(C)c(C)nc(N)c1C#N,56.3% (active)
14,CC1(C)Cc2c(C#N)c(SCc3nc4ccccc4[nH]3)nc(N3CCOCC3)c2CO1,-3.68%
15,CC(C)(C)C(=O)Nc1cccc(-c2ccc[nH]2)n1,76.9% (active)
16,O=C1C(=O)N(c2ccccc2)C(c2ccccc2)C1c1ccccc1 (configuration not stated),13.8%
17,CCCCOc1ccc(-c2nnc(-c3ccco3)o2)cc1,174% (active)
18,Cc1ccc2nc(-c3ccco3)c(Cc3cccc(Cl)c3)n2c1,94.1% (active)
19,CCCNC(=O)c1c(N)n(-c2ccc(S(N)(=O)=O)cc2)c2nc3ccccc3nc12,25.9%
20,COc1nc(N=C(N)N)nc2c(C)cccc12,108% (active)
